In PubChem BioAssay (EPA / NIEHS):
Records with an inconclusive call do not appear. Where a structure was tested more than once in an assay, its records may differ in their call. Active and inactive are the calls of the source. The calls were made as follows, unless noted: active = hit-call score of the fitted dose curve at least 0.9, where 1 is the maximum; inactive = score below 0.9.

What was measured:
[1] = target: Myc proto-oncogene protein (Homo sapiens) (UniProt P01106); assay: ATG_Myc_CIS: Attagene CIS-FACTORIAL HepG2 Assay for human Myelocytomatosis (Myc) Proto-Oncogene Transcription Factor (AID 2282990); details: HepG2, Attagene cis-reporter transcription factor activity; actives raise or lower the signal
Myc proto-oncogene protein (Homo sapiens), sequence (P01106 whole entry, looked up): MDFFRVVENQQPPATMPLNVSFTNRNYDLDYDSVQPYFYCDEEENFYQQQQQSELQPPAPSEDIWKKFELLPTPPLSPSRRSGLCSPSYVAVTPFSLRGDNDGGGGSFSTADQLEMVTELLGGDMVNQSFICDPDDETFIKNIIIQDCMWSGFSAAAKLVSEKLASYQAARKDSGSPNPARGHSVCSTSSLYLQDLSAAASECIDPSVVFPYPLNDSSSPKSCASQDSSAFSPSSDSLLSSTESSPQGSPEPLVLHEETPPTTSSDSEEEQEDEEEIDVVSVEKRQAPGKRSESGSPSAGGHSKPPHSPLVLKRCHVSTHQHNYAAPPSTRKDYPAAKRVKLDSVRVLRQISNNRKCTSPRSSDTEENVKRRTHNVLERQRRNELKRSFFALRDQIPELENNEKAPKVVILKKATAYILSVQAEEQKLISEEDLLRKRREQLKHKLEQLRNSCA
Procedure, shortened: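 Multiplexed cis-reporter transcription in HepG2 cells after 24 h chemical treatment. Reporter mRNA measured by RT-PCR and capillary electrophoresis fluorescence; activity fitted bidirectionally against DMSO control.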

[2] = ATG_NF_kB_CIS: Attagene CIS-FACTORIAL HepG2 Assay for human Nuclear Factor Kappa B (NF-kB) (AID 2282991); details: HepG2 Attagene cis-factorial NF-kB reporter mRNA; actives raise or lower the signal
Procedure, shortened: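 Endogenous transcription factor activity in HepG2 was captured via cis-regulated reporter constructs; after 24 h dosing, reporter mRNA was reverse-transcribed, amplified, fluorescently labelled and sized by capillary electrophoresis, with activity fitted bidirectionally relative to DMSO.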

[3] = ATG_NRF2_ARE_CIS: Attagene CIS-FACTORIAL HepG2 Assay for human Nuclear Factor Erythroid 2 Related Factor 2 (NFR2) response to Antioxidant Response Elements (ARE) (AID 2282992); details: HepG2 Attagene ARE/NRF2 reporter, transcription factor activity; actives raise or lower the signal
Procedure, shortened: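 Endogenous transcription factor activity read out as reporter transcript levels (RT-PCR plus capillary electrophoresis, fluorescence) in transiently transfected HepG2 cells. Measured at 24 h after dosing; gain or loss of signal fitted versus DMSO.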

[4] = target: Cellular tumor antigen p53 (Homo sapiens) (UniProt P04637); assay: ATG_p53_CIS: Attagene CIS-FACTORIAL HepG2 Assay for human p53 Transcription Factor (AID 2282994); details: HepG2 p53 cis-element reporter, Attagene mRNA; actives raise or lower the signal
Cellular tumor antigen p53 (Homo sapiens), sequence (P04637 whole entry, looked up): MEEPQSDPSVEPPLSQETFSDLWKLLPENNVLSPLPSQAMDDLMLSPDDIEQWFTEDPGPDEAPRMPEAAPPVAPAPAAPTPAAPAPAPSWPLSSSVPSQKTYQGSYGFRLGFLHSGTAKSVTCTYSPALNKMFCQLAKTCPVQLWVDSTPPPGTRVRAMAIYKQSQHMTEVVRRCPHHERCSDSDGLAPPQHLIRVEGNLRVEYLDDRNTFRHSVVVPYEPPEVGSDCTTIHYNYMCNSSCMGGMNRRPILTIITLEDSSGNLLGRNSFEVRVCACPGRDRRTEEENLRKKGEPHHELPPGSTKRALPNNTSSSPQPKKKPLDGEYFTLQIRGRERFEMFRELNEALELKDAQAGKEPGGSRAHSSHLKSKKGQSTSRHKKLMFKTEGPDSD
Procedure, shortened: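 Endogenous p53 activity read in transiently transfected HepG2 from a cis-element-driven reporter transcript after 24 h exposure. RNA reverse-transcribed, PCR-amplified, fluorescently labelled and sized by capillary electrophoresis; gain or loss fitted against DMSO baseline.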

[5] = target: human Peroxisome Proliferator-activated Receptor alpha (PPARa), PPARA (gene 5465) (UniProt Q07869); assay: ATG_PPARa_TRANS: Attagene TRANS-FACTORIAL HepG2 Assay for human Peroxisome Proliferator-activated Receptor alpha (PPARa) (AID 2283001; active = hit-call score of the fitted dose curve at least 0.9, where 1 is the maximum)
human Peroxisome Proliferator-activated Receptor alpha (PPARa), PPARA (gene 5465), sequence (Q07869 whole entry, looked up, the tested form may be a part): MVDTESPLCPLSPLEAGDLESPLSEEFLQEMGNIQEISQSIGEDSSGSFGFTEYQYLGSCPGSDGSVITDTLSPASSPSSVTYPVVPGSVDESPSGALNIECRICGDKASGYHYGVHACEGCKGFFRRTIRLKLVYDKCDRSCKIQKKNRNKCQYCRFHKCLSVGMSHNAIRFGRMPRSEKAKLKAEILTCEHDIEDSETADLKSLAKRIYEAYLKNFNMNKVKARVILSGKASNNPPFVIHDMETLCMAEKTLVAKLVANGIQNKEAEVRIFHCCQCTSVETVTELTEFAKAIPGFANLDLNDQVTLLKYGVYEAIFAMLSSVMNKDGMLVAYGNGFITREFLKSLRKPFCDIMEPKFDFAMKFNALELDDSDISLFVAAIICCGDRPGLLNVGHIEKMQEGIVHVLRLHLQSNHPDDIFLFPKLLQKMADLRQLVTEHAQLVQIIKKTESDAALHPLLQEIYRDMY
Procedure, shortened: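 Exposure: 24 h, transiently transfected HepG2 cells. Endpoint: GAL4-UAS reporter mRNA, RT-PCR with capillary electrophoresis fluorescence. Baseline: DMSO; increases fitted.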

[6] = target: human Peroxisome Proliferator-activated Receptor delta (PPARd), PPARD (gene 5467) (UniProt Q03181); assay: ATG_PPARd_TRANS: Attagene TRANS-FACTORIAL HepG2 Assay for human Peroxisome Proliferator-activated Receptor delta (PPARd) (AID 2283002; active = hit-call score of the fitted dose curve at least 0.9, where 1 is the maximum)
human Peroxisome Proliferator-activated Receptor delta (PPARd), PPARD (gene 5467), sequence (Q03181 whole entry, looked up, the tested form may be a part): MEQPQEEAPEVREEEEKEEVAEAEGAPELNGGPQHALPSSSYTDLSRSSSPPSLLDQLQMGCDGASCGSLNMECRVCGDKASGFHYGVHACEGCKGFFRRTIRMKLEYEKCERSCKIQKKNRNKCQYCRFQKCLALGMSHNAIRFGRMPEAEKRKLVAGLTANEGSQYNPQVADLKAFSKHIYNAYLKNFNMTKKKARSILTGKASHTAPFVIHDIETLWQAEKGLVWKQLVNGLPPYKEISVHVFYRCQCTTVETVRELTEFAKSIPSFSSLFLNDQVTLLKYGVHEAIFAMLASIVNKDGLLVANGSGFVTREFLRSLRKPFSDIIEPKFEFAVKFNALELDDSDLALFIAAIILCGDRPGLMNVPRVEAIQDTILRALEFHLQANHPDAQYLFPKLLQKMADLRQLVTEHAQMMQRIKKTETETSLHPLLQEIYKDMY
Procedure, shortened: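 Multiplexed trans-activation format: HepG2 liver cells expressing exogenous NR-Gal4 chimeras and GAL4-UAS reporters were exposed for 24 h. Reporter mRNA was detected by RT-PCR with capillary electrophoresis fluorescence; activity fitted as gain of signal relative to DMSO.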

[7] = target: human Retinoic Acid Receptor beta (RARb), RARB (gene 5915) (UniProt P10826); assay: ATG_RARb_TRANS: Attagene TRANS-FACTORIAL HepG2 Assay for human Retinoic Acid Receptor beta (AID 2283004; active = hit-call score of the fitted dose curve at least 0.9, where 1 is the maximum)
human Retinoic Acid Receptor beta (RARb), RARB (gene 5915), sequence (P10826 whole entry, looked up, the tested form may be a part): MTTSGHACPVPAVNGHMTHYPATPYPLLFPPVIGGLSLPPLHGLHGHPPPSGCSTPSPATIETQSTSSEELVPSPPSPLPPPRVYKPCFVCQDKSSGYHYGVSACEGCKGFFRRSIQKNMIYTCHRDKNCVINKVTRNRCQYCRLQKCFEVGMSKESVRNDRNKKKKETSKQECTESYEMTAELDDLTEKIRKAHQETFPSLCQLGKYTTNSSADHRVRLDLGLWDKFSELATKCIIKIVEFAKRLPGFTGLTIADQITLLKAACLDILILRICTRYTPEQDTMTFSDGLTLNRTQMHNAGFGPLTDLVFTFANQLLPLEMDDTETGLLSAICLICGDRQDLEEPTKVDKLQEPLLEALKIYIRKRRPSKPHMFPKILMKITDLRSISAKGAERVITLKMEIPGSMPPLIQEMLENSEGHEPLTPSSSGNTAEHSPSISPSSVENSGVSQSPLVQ
Procedure, shortened: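 HepG2 cells were transiently transfected with GAL4-UAS reporter units that report activity of exogenous chimeric NR-Gal4 proteins, then exposed to compound for 24 h. Reporter mRNA was quantified by RT-PCR with capillary electrophoresis fluorescence, as gain of signal over DMSO.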

[8] = target: Retinoic acid receptor alpha (Homo sapiens) (UniProt P10276); assay: ATG_RARa_TRANS: Attagene TRANS-FACTORIAL HepG2 Assay for human Retinoic Acid Receptor alpha (RARa) (AID 2283005; active = hit-call score of the fitted dose curve at least 0.9, where 1 is the maximum)
Retinoic acid receptor alpha (Homo sapiens), sequence (P10276 whole entry, looked up, the tested form may be a part): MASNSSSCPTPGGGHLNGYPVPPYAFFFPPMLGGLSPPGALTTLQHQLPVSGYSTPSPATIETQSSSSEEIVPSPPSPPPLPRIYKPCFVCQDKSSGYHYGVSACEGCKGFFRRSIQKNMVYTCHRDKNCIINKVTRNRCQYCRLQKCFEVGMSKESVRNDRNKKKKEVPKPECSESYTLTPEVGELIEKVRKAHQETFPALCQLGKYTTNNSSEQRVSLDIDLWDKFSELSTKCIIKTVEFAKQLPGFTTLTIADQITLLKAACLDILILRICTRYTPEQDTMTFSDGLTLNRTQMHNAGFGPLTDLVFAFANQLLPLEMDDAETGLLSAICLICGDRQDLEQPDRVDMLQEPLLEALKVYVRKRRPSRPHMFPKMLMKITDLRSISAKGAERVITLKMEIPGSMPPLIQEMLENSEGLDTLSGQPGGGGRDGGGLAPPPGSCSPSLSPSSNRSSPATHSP
Procedure, shortened: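 HepG2 cells transiently transfected with multiple reporter units expressing chimeric RARα-GAL4 fusion, with GAL4-UAS-driven reporters. After 24 h compound exposure, reporter mRNA induction quantified by RT-PCR and capillary electrophoresis with fluorescent labeling; gain-of-signal fitted relative to DMSO control.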

[9] = target: Nuclear receptor subfamily 1 group I member 2 (Homo sapiens) (UniProt O75469); assay: ATG_PXR_TRANS: Attagene TRANS-FACTORIAL HepG2 Assay for human Pregnane X Receptor (PXR) (AID 2283008; active = hit-call score of the fitted dose curve at least 0.9, where 1 is the maximum)
Nuclear receptor subfamily 1 group I member 2 (Homo sapiens), sequence (O75469 whole entry, looked up, the tested form may be a part): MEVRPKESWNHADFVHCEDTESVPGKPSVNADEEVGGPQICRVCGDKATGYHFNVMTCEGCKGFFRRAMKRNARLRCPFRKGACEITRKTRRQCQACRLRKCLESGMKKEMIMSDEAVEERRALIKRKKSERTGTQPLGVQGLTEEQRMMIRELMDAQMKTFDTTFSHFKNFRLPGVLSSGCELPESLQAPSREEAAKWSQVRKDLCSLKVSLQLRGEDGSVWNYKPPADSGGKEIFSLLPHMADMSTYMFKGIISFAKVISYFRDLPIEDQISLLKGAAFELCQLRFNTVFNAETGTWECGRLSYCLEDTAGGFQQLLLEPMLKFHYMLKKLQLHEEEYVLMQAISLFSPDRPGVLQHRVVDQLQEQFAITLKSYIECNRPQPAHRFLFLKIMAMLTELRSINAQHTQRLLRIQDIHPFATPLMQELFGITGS
Procedure, shortened: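 Transactivation by exogenous PXR–GAL4 fusion measured as reporter transcript induction after 24 h compound treatment of transfected human HepG2 cells. Read-out via RT-PCR and capillary electrophoresis of labelled fragments, fitted upward relative to DMSO.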

[10] = target: human RAR-related Orphan Receptor beta (RORb), RORB (gene 6096) (UniProt Q92753); assay: ATG_RORb_TRANS: Attagene TRANS-FACTORIAL HepG2 Assay for human RAR-related Orphan Receptor beta (RORb) (AID 2283010; active = hit-call score of the fitted dose curve at least 0.9, where 1 is the maximum)
human RAR-related Orphan Receptor beta (RORb), RORB (gene 6096), sequence (Q92753 whole entry, looked up, the tested form may be a part): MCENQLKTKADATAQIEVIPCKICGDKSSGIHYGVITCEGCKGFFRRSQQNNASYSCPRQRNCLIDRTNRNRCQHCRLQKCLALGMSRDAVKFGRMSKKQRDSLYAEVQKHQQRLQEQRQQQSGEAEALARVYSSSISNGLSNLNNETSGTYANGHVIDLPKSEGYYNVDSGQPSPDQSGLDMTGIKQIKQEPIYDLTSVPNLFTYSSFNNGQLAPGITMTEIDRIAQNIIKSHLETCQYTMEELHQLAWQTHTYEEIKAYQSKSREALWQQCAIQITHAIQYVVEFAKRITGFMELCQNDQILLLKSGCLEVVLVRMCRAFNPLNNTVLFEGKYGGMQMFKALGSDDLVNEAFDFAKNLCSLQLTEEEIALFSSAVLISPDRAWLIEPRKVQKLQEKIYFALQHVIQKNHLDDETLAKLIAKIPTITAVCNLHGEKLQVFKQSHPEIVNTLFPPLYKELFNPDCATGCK
Procedure, shortened: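 HepG2, transient MRTU transfection (GAL4-UAS reporters, exogenous NR-Gal4 chimeras); 24 h compound exposure; total RNA → RT-PCR → 6-FAM primer extension → HpaI digest → CE fluorescence. Positive direction vs DMSO baseline.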

[11] = target: human RAR-related Orphan Receptor gamma (RORg), RORC (gene 6097) (UniProt P51449); assay: ATG_RORg_TRANS: Attagene TRANS-FACTORIAL HepG2 Assay for human RAR-related Orphan Receptor gamma (RORg) (AID 2283011; active = hit-call score of the fitted dose curve at least 0.9, where 1 is the maximum)
human RAR-related Orphan Receptor gamma (RORg), RORC (gene 6097), sequence (P51449 whole entry, looked up, the tested form may be a part): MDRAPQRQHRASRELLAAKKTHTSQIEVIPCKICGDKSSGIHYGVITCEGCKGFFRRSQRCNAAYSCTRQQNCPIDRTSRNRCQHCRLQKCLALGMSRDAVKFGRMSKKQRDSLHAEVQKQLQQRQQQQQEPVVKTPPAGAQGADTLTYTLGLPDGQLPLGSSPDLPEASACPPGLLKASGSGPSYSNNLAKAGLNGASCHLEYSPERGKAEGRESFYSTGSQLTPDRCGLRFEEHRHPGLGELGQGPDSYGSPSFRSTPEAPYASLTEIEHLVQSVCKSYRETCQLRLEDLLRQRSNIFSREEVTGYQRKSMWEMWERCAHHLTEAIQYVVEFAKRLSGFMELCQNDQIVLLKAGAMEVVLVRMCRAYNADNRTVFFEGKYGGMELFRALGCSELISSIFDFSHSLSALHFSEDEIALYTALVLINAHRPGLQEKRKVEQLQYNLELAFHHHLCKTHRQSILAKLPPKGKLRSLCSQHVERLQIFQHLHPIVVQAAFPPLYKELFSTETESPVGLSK
Procedure, shortened: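 HepG2 cells transiently transfected with GAL4-UAS reporter units and chimeric RORg-Gal4 construct; after 24 h chemical exposure, reporter mRNA measured by RT-PCR with fluorescent capillary electrophoresis, gain of signal fitted against DMSO.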

[12] = ATG_Oct_MLP_CIS: Attagene CIS-FACTORIAL HepG2 Assay for human Octamer-Binding Transcription Factor (Oct) (AID 2282993); details: HepG2 Attagene cis-factorial Oct reporter, mRNA; actives raise or lower the signal
Procedure, shortened: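 Readout is reporter transcript level from RT-PCR with fluorescent primer extension and capillary electrophoresis, fitted in both directions against DMSO. Transfected HepG2 reporter units report endogenous factor activity after 24 h dosing.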

[13] = target: Peroxisome proliferator-activated receptor gamma (Homo sapiens) (UniProt P37231); assay: ATG_PPARg_TRANS: Attagene TRANS-FACTORIAL HepG2 Assay for human Peroxisome Proliferator-activated Receptor-gamma (PPARg) (AID 2283007; active = hit-call score of the fitted dose curve at least 0.9, where 1 is the maximum)
Procedure, shortened: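 A TRANS-format multiplexed reporter assay measures activity of an exogenous chimeric NR-Gal4 protein in HepG2 cells. After 24 h of chemical exposure, reporter transcripts are amplified, fluorescently labelled and sized by capillary electrophoresis, with gain of signal scored against DMSO.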

[14] = target: human Retinoic Acid Receptor gamma (RARg), RARG (gene 5916) (UniProt P13631); assay: ATG_RARg_TRANS: Attagene TRANS-FACTORIAL HepG2 Assay for human Retinoic Acid Receptor gamma (RARg) (AID 2283009; active = hit-call score of the fitted dose curve at least 0.9, where 1 is the maximum)
human Retinoic Acid Receptor gamma (RARg), RARG (gene 5916), sequence (P13631 whole entry, looked up, the tested form may be a part): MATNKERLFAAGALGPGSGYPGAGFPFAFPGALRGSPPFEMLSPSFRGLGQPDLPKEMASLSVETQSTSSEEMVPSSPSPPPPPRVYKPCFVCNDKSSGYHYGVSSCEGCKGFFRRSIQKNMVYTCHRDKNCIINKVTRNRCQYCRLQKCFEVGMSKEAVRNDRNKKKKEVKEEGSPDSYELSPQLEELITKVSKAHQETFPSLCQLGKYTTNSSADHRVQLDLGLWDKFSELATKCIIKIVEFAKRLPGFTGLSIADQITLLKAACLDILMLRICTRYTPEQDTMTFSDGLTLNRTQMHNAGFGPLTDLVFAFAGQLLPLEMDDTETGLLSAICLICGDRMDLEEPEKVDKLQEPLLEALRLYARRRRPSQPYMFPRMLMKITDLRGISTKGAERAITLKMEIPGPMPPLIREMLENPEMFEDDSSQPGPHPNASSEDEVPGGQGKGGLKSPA
Procedure, shortened: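 Readout: reporter transcript levels via RT-PCR, 6-FAM primer-extension labelling, HpaI digestion and capillary electrophoresis. Cells: HepG2 carrying transfected RARg-GAL4 chimera plus UAS reporter set. Dosing 24 h; DMSO negative control.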

[15] = BSK_3C_TissueFactor: BioMAP Diversity Plus: 3C Assay for Tissue Factor Biomarker Activity (AID 2282997); details: BioMAP 3C HUVEC, tissue factor biomarker readout; actives raise or lower the signal
Procedure, shortened: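 Tissue Factor measured by ELISA, 24 h after treatment of primary HUVEC in the BioMAP 3C setting.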

[16] = BSK_3C_uPAR: BioMAP Diversity Plus: 3C Assay for Urokinase-type plasminogen activator receptor (uPAR) Biomarker Activity (AID 2282998); details: BioMAP 3C HUVEC, uPAR biomarker ELISA; actives raise or lower the signal
Procedure, shortened: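 Cell-surface uPAR on HUVEC (3C system) read by ELISA at 24 h post-treatment, with DMSO as baseline and fitting in both directions. Parallel cultures stained with SRB to flag overt cytotoxicity.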

[17] = BSK_3C_VCAM1: BioMAP Diversity Plus: 3C Assay for Vascular cell adhesion molecule 1 (VCAM1) Biomarker Activity (AID 2282999); details: BioMAP 3C HUVEC, VCAM1 ELISA, cytokine-stimulated; actives raise or lower the signal
Procedure, shortened: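 Vascular primary endothelium (human umbilical vein) was exposed to chemicals and assayed 24 h later. VCAM-1 levels came from ELISA, with DMSO serving as baseline for bidirectional fitting.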

[18] = BSK_4H_Eotaxin3: BioMAP Diversity Plus: 4H Assay for Eotaxin 3 Biomarker Activity (AID 2283000); details: primary human endothelial cells (HUVEC); actives raise or lower the signal;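 also: CCL26 protein level quantified by ELISA in parallel with SRB cytotoxicity check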
Procedure, shortened: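 Eotaxin-3 (CCL26) levels were measured by ELISA in HUVEC primary cultures 24 h post-dosing. Gain or loss of signal was fitted in both directions, with DMSO serving as baseline and negative control.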

[19] = read-out: Intercellular Adhesion Molecule 1 (ICAM1), ICAM1 (gene 3383); assay: BSK_3C_ICAM1: BioMAP Diversity Plus: 3C Assay for Intercellular Adhesion Molecule 1 (ICAM1) Biomarker Activity (AID 2283003); details: primary human endothelial cells (HUVEC); actives raise or lower the signal
Procedure, shortened: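 ELISA read-out of ICAM-1; HUVEC (primary human), 3C system, 24 h post-dosing; bidirectional fit vs DMSO baseline.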

[20] = BSK_3C_Proliferation: Cell Proliferation Assessment in the BioMAP Diversity Plus: 3C Assay (AID 2283006); details: primary human endothelial cells (HUVEC);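 as to AC50: potency may reflect either rise or fall in cell number versus DMSO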
Procedure, shortened: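 HUVEC, sub-confluent; 48 h chemical exposure; 10% TCA fix, 0.1% SRB stain, A560 total protein. Gain or loss of signal fitted both directions vs DMSO control.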

Measured: AC50

COC(O)c1ccccc1 (stereo not given)
inactive: [1] | [2] | [3] | [4] | [5] | [6] | [7] | [8] | [9] | [10] | [11]

FC(F)(F)C1(F)C(F)(F)C(F)(F)C(F)(F)C1(F)F
not listed: [3] | [9] | [15] | [16] | [17] | [18] | [19] | [20]
inactive: all other assays above

CN(CCO)S(=O)(=O)C(F)(F)C(F)(F)C(F)(F)C(F)(F)C(F)(F)C(F)(F)C(F)(F)C(F)(F)F
inactive: [1] | [2] | [12] | [4] | [15] | [16] | [17] | [18] | [5] | [6] | [19] | [7] | [8] | [20] | [13] | [9] | [14] | [10]
active: [20] 662 nM

Brc1cc(Br)c(Oc2c(Br)cc(Br)c(Br)c2Br)cc1Br
inactive: [1] | [2] | [3] | [4] | [5] | [6] | [7] | [13] | [9] | [11]

COC(=O)C(F)(F)C(F)(F)C(F)(F)F
inactive: [1] | [2] | [3] | [4] | [5] | [6]

CCCCCCCCCCCC(=O)NCCCN(C)C
inactive: [1] | [2] | [5] | [9]
active: [12] 20.9 µM | [4] 20.2 µM

c1cc[nH]c1
inactive: [1] | [2] | [3] | [4] | [5] | [7] | [14] | [10]

CCc1ccccc1O
active: [3] 37.1 µM | [9] 15.7 µM
inactive: [1] | [2] | [6] | [13] | [14]

CC(C)[C@@H]1CC[C@@H](C)C[C@H]1O
inactive: [1] | [2] | [3] | [12] | [5] | [6] | [7] | [9] | [10]

O=C(F)C(F)(F)C(F)(F)C(F)(F)C(=O)F
inactive: [1] | [2] | [3] | [4] | [5] | [8] | [9] | [11]

FC(F)(F)C(F)(F)C(F)(F)Br
inactive: [1] | [2] | [12] | [4] | [8] | [13] | [9] | [14]

C=CC(=C)CC/C=C(\C)CCC=C(C)C
active: [3] 19 µM | [9] 6.93 µM
not listed: [5] | [12] | [13] | [14] | [15]
inactive: all other assays above

CC(=O)Nc1ccc(S(N)(=O)=O)cc1
inactive: [1] | [2] | [3] | [4] | [5] | [6] | [9] | [14] | [10]

COc1cccc(O)c1
inactive: [1] | [2] | [3] | [4] | [16] | [17] | [18] | [6] | [19] | [20] | [11]

C=CC(=O)OCCC(F)(F)C(F)(F)C(F)(F)C(F)(F)C(F)(F)C(F)(F)F
active: [3] 18.6 µM
inactive: [1] | [2] | [4] | [5] | [6] | [8] | [13] | [9] | [10] | [11]

CCOC(=O)CN[C@@H](C(=O)N1CC[C@H]1C(=O)NCc1ccc(/C(N)=N/O)cc1)C1CCCCC1
not listed: [3] | [7] | [8] | [10] | [11] | [13]
inactive: all other assays above

CCOC=O
inactive: [1] | [2] | [12] | [4] | [5] | [6] | [7] | [9] | [14] | [11]

CC(O)COc1ccccc1 (stereo not given)
inactive: [1] | [2] | [12] | [4] | [5] | [7] | [8] | [9] | [14] | [10] | [11]
